# According to PubChem BioAssay (NCI):
# This is part of a sample that, as a whole, favours compounds with a hit. Of some 83,000 tested, about 20% had one in any assay.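 Results are percent growth after 48 hours of single-concentration exposure. 100 means growth as in untreated cells, lower positive values show inhibition; negative values down to -100 show cell death.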 Values without a mark were called inactive. Active and inactive are the calls of the source. How the source made its calls: active means growth percent below 10; inactive means the rest.
# Tests used:
# Experiment in all cases: NCI-60 one-dose screen, 48 h (100 = growth as untreated, 0 = no growth, -100 = all killed)
# Details in all cases: 10 µM unless noted
# T-47D breast = system: T-47D breast
# BT-549 breast = system: BT-549 breast
# MDA-MB-435 melanoma = system: MDA-MB-435 melanoma
# SW-620 colon = system: SW-620 colon
# MCF7 breast = system: MCF7 breast
# HCT-116 colon = system: HCT-116 colon
# HCC-2998 colon = system: HCC-2998 colon
# KM12 colon = system: KM12 colon
SMILES,growth (T-47D breast),growth (BT-549 breast) [%],growth (MDA-MB-435 melanoma),growth (SW-620 colon),growth (MCF7 breast),growth (HCT-116 colon),growth (HCC-2998 colon),growth (KM12 colon)
Cc1c(C)c2c(c(C)c1NC(=O)CCCCCCC(=O)O)CCC(C)(CCCC(C)CCCC(C)CCCC(C)C)O2 (stereo unspecified),89.7%,60.3,95%,80.4%,43.5%,22.7%,98.2%,30.7%
Cc1cc(N2CCCC2)nc(N(CCNc2ccnc3cc(Cl)ccc23)Cc2ccco2)n1,12.4%,22.3,44%,25.5%,17.9%,-50.9% (active),76.6%,50%
Fc1cccc(-c2[nH]nc3nc(Nc4cccnc4)sc23)c1,50.8%,60.6,-8.7% (active),41.6%,29.3%,35%,70.2%,22.8%
C#Cc1cc2c(N)c(C(=O)c3cc(OC)c(OC)c(OC)c3)[nH]c2cc1OC,25.7%,57.4,-15.8% (active),18.4%,19.7%,29.9%,64.3%,31.5%
COc1cnc2c(c1)C(=O)c1c-2n(CCCN2CCN(CCO)CC2)c(=O)c2cc([N+](=O)[O-])ccc12,64.4%,65.6,40.8%,-48.8% (active),-6.37% (active),-87.6% (active),80%,32.4%
Cn1cc(-c2csc(-c3cn(C(=O)OC(C)(C)C)c4ccccc34)n2)c2cccnc21,43.4%,60.3,11.4%,36.1%,53.6%,56%,65.5%,38.5%
COc1cc2nc(Cl)nc(Nc3cccc(C(=O)/C=C/c4ccc(Cl)cc4)c3)c2cc1OC,71.1%,67,69.9%,-5.87% (active),19.7%,-0.905% (active),93.4%,40.5%
COc1cc(-c2c(C#N)c(-c3cccs3)nc3c2c(-c2ccccc2)nn3-c2ccccc2)ccc1O,56.8%,101,74.8%,88%,76.4%,56.8%,99.6%,78.4%
COc1cccc(-c2nn(-c3ccccc3)cc2-c2ccnc(NCCCNS(=O)(=O)c3ccc(Cl)cc3)c2)c1,14.2%,58.1,42.9%,62.6%,24.3%,31.1%,33.5%,38.9%
CCN1CCN(C(=O)[C@]23CCC(C)(C)C[C@@H]2C2=CC[C@@H]4[C@@]5(C)C/C(=C/c6cccnc6)C(=O)C(C)(C)[C@@H]5CC[C@@]4(C)[C@]2(C)CC3)CC1,20.1%,25.7,34.9%,27.6%,5.68% (active),13.3%,18.9%,33.8%
C=C(C)[C@@H]1CC[C@]2(C)[C@H](CC=C3[C@@H]4CC(C)(C)CC[C@]4(C=O)CC[C@]32C)[C@@]1(C)CCCN,79.1%,87.3,95.1%,29.5%,39%,22.9%,40.1%,77.3%
C[C@H]1[C@H]2C3=CC[C@@H]4[C@@]5(C)C/C(=C/c6ccco6)C(=O)C(C)(C)[C@@H]5CC[C@@]4(C)[C@]3(C)CC[C@@]2(C(=O)N2CCOCC2)CC[C@@H]1C,32%,75.8,97.1%,25.3%,39.4%,26.9%,90.5%,54.2%
O=C1c2cccc3cccc(c23)C(=O)N1CC#Cc1ccc2c3c(cccc13)C(=O)N(CCO)C2=O,98.2%,86.4,92.7%,92.2%,106%,78.4%,106%,101%
CC1=NN(c2ccc(S(=O)(=O)O)cc2Cl)C(=O)C1,97.8%,116,107%,107%,94.4%,93%,83.1%,137%
COc1ccc2c(c1)c(-c1nc(-c3c[nH]c4ncccc34)cs1)cn2CCNC(=O)OC(C)(C)C,9.63% (active),84.5,94.7%,96%,37.3%,87.6%,96.6%,46.1%
CC(C)=CCC[C@](C)(O)[C@H]1CC[C@]2(C)[C@@H]1CC[C@@H]1[C@@]3(C)C/C(=C/c4cccc([N+](=O)[O-])c4)C(=O)C(C)(C)[C@@H]3CC[C@]12C,60.2%,97.1,94.2%,72.6%,72.8%,51.5%,85.7%,86%
Cc1ccc(NC2CC(=O)N(c3c(C)cc(C)cc3C)C2=O)c(C)c1 (stereo unspecified),99.4%,113,103%,101%,92.9%,105%,112%,102%
CC(CNc1nc(Nc2ccc(Cl)c(Cl)c2)nc(C(Cl)(Cl)Cl)n1)N(C)C (stereo unspecified),20.4%,45.6,-47.1% (active),-74.8% (active),-64.8% (active),-88.7% (active),-79.4% (active),-88.4% (active)
CC(Cc1ccco1)C(=O)NC(N)=O (stereo unspecified),114%,106,105%,104%,102%,106%,105%,105%
Fc1ccc2nc(-c3cc(-c4ccc5c(c4)OCO5)n[nH]3)[nH]c2c1,50.4%,27.5,46.4%,37.2%,59.3%,49.6%,71.9%,16.1%
Fc1ccc(Nc2ccc3c(OCCCN4CCOCC4)cccc3n2)cc1F,78%,86.1,78.7%,47.6%,61.3%,78.5%,66.3%,16.1%
COc1cccc(-c2nn(-c3ccccc3)cc2-c2ccnc(NCCCNS(=O)(=O)c3ccc(Br)cc3)c2)c1,18.5%,73,54.3%,69.7%,29.6%,40.8%,46%,44.1%
COc1cc2nc(Cl)nc(Nc3cccc(C(=O)/C=C/c4ccccc4)c3)c2cc1OC,68.8%,62.9,36.5%,-11.9% (active),12.3%,-52.1% (active),57.4%,9.13% (active)
Cn1cc(-c2csc(-c3cn(CCN)c4ccccc34)n2)c2cccnc21,20%,59.6,16.6%,44.2%,16.7%,36.9%,65.3%,46.3%
Cc1cc(C)c(NC(=O)c2sc3nc4c(cc3c2N)CCCC4)c(C)c1,36.2%,56.4,-13.6% (active),30.5%,23.7%,29.9%,87.6%,34.9%
O=C(CCCCCn1c2ccccc2c2c3c(c4c5ccccc5[nH]c4c21)C(=O)N(O)C3=O)N1CCOCC1,23.6%,60.3,54.9%,56.4%,15.7%,24.3%,18.8%,47.6%
COc1cc2nc(Cl)nc(Nc3cccc(C(=O)/C=C/c4ccc(Br)cc4)c3)c2cc1OC,72.4%,79.7,89.6%,15.1%,31.7%,15.8%,104%,78.1%
